The values that follow come from PubChem BioAssay (NCATS).

Test [1] has as its target Lysosomal acid glucosylceramidase (Homo sapiens) (UniProt P04062). As to the kind of experiment: Glucocerebrosidase-p2 (AID 348; in the data active means potency below about 10 µM; further: potency means the concentration at half of the fitted maximal effect). Particulars: purified GBA, blue fluorogenic substrate, 40 min. The essentials: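 Compounds titrated from 0.6 nM upwards against 0.2 nM enzyme in pH 5.9 citric acid/KH2PO4, taurocholate, tween-20; blue fluorogenic substrate 80 uM, 40 min room temperature, stopped and read Ex 365/Em 440 for AC50.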

A short description of test [2]: AP1 Signaling Pathway (AID 357).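 Further: ME-180 reporter cells stimulated with EGF at its EC50 level; on the % scale 0 is the no-effect control and ±100 the full control effect.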 As to conditions: ME-180 AP-1-bla reporter, EGF-induced, beta-lactamase ratio, 5 h; at 7.69 µM (top of the series) unless noted. The essentials:
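A ratiometric CCF4 readout (405 nm excitation; 460 and 530 nm emission) quantified AP-1-driven beta-lactamase in ME-180 cells after 5 h with compound and EC50 EGF; AC50 values were derived for activators and inhibitors.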

Test [3] concerns the target Cytochrome P450 1A2 (Homo sapiens) (UniProt P05177). The experiment in a line: p450-cyp1a2 (AID 410; calls by dose curve; further: potency means the concentration at half of the fitted maximal effect). Particulars: recombinant CYP1A2, luciferin-ME demethylation, luminescence; series mostly up to 11.4 µM. The essentials:
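20nM CYP1A2 with 100uM Luciferin-ME (at Km) in 100mM KPO4; compound preincubated 10 min, NADPH regeneration added, 60 min at room temperature. Luciferin quantified by luminescence after detection reagent; normalized to 57 uM furafylline.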

A short description of test [4]: NFAT Signaling Pathway (AID 444).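 Further: carbachol stimulus at about its EC50 of 1 µM final; on the % scale 0 is the no-effect control and ±100 the full control effect.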 As to conditions: Jurkat NFAT-bla M1, carbachol, beta-lactamase ratio, 5 h; at 7.69 µM (top of the series) unless noted. In short, it runs like this:
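Jurkat cells with NFAT-driven β-lactamase reporter and co-expressed M1 receptor, stimulated with carbachol (final 1 uM, ~EC50), compound titration, 5 h at 37 °C. CCF4 loaded 1 h at RT; 460/530 nm ratio gave %activity and AC50.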

The nature of test [5]: Stat Signaling Pathway (AID 446).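 Further: ME-180 cervical cancer cells given 40 pM IL-6 alongside compound; SIE-controlled beta-lactamase reporter measured as 460/530 nm FRET emission ratio; on the % scale 0 is the no-effect control and ±100 the full control effect.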 Particulars: ME-180 SIE beta-lactamase reporter, IL-6 stimulated, 5 h; at 7.69 µM (top of the series) unless noted. In short, it runs like this:
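Reporter line: ME-180 cervical carcinoma, SIE-beta-lactamase. Treatment: compound with 40 pM IL-6, 5 hrs, 37 C, in low-serum OPTI-MEM with 10 mM HEPES pH 7.3. Detection: 460/530 nm fluorescence.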

Test [6] deals with Glucocorticoid receptor (Homo sapiens) (UniProt P04150). The experiment in a line: GR-GFP Redistribution (AID 450;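 active means compounds whose dose series gives a full or clear partial fitted curve of increased nuclear translocation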; further: potency means the concentration at half of the fitted maximal effect). Particulars: U2OS GR-GFP nuclear translocation, laser cytometry, 2 h.
Test [7] has the same target. As to the kind of experiment: GR-EFC Redistribution (AID 451; calls by dose curve; further: potency means the concentration at half of the fitted maximal effect). As to conditions: CHO-K1 GR-EFC translocation, beta-gal luminescence, 2 h. In short, it runs like this: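 CHO-K1 cells expressing nuclear EA and GR-ED fragments of b-gal; compounds titrated up to 46 uM final, 2 h at 37 C. GR nuclear translocation read as complemented b-gal luminescence after 1 h RT detection.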

Test [8] deals with Mitogen-activated protein kinase 10 (Mus musculus) (UniProt Q61831). As to the kind of experiment: JNK3 AlphaScreen Assay (AID 530).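 Further: kinase came from lysate of stimulated human HepG2 cells; signal reports phosphorylation of biotinylated GST-cJun 1-79 at Ser73 with 10 µM ATP; on the % scale 0 is the no-effect control and ±100 the full control effect.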 Particulars: JNK3 lysate, c-Jun phosphorylation; series mostly up to 11.4 µM. The essentials: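 Pre-activated (IL-1β/TNFα) JNK3 in HepG2 lysates phosphorylates biotin-GST-cJun(1-79), 10 uM ATP; anti-phospho-cJun(Ser73) AlphaScreen read at room temperature, pH 7.6 Tris buffer. Compounds pre-incubated 15 min as titrations.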

For test [9], the target named is 3',5'-cyclic-AMP phosphodiesterase 4B (Homo sapiens) (UniProt Q07343). As to the kind of experiment: qHTS Assay for Inhibitors of PDE-IV (AID 607; active means well fitted activation curve with a large enough effect in the main read-out, with a control signal flat, not every such curve was filed as active; further: % of control where 0% means no effect). As to conditions: HEK293 ACTOne CNG channel cells, membrane potential fluorescence; series mostly up to 22.9 µM. In short, it runs like this: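 Cell-based read-out of cAMP via a modified cyclic nucleotide-gated channel and membrane potential dye (535/590 nm) in HEK293 cells expressing PDE4 endogenously. Compounds tested up to 22.9 uM final; 100 uM RO 20-1724 reference.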
A general note: In qHTS, concentration-response curves come from the screen itself.

Unmarked numbers belong to inactive results. Results filed as inconclusive are left out. Activity calls are given as the source filed them. Unless noted, the call rests on the fitted dose curve; in most records, active means well fitted curve in either direction with a large enough effect (not every such curve was filed as active); inconclusive means small, poorly fitted or top-dose-only effect, or another doubt; inactive means flat fitted curve, though single readings scatter.

Sequence of Cytochrome P450 1A2 (Homo sapiens) (P05177 whole entry, looked up): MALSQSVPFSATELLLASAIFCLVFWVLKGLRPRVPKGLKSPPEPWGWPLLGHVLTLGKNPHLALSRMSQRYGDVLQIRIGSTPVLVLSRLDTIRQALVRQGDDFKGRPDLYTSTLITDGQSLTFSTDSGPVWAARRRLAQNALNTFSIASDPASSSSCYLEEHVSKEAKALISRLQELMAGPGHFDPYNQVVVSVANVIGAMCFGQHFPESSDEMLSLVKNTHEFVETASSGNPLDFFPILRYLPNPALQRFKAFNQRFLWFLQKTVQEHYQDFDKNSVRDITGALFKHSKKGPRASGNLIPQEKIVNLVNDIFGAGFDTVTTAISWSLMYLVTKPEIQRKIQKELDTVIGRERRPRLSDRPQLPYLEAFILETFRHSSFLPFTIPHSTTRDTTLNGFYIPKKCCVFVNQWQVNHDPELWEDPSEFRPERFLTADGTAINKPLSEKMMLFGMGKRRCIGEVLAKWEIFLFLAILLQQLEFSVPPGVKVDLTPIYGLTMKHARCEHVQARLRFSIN
Sequence of 3',5'-cyclic-AMP phosphodiesterase 4B (Homo sapiens) (Q07343 whole entry, looked up): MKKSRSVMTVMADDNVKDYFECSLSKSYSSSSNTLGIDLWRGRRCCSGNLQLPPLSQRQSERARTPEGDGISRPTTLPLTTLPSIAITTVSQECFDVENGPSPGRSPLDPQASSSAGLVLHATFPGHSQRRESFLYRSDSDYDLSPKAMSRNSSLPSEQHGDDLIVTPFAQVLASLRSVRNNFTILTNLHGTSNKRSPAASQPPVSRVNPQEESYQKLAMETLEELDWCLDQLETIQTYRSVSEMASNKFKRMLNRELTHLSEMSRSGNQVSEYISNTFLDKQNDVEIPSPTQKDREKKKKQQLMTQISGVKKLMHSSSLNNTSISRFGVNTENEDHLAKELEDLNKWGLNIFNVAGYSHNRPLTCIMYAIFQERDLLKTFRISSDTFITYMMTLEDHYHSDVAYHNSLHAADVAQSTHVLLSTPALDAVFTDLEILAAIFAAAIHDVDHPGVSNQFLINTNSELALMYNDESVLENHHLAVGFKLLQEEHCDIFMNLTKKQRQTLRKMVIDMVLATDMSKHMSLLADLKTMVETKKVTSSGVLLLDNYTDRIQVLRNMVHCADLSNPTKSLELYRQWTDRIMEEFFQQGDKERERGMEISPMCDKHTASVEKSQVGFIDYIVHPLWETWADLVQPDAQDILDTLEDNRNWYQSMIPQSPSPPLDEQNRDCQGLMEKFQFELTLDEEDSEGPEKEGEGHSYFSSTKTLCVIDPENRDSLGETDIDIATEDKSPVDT
Sequence of Glucocorticoid receptor (Homo sapiens) (P04150 whole entry, looked up, the tested form may be a part): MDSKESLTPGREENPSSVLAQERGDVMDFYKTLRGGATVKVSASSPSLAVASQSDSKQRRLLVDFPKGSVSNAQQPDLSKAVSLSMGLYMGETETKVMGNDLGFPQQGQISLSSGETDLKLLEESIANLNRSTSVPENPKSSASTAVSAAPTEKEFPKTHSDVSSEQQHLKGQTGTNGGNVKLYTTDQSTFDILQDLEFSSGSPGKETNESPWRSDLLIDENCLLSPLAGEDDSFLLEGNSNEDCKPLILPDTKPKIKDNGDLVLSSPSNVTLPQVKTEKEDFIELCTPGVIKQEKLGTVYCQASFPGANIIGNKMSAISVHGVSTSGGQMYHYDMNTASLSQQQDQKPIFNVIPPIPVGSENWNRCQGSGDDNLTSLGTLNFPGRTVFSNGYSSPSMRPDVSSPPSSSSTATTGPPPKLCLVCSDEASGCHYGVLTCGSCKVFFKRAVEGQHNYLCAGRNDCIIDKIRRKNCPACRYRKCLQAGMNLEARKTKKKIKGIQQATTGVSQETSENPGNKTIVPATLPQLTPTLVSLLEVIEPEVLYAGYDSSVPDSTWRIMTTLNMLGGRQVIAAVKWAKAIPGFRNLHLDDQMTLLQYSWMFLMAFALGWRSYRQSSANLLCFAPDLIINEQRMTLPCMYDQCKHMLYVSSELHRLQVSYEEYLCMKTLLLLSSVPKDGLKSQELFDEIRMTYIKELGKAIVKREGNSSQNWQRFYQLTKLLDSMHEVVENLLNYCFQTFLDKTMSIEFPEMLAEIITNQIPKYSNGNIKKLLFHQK
Sequence of Lysosomal acid glucosylceramidase (Homo sapiens) (P04062 whole entry, looked up): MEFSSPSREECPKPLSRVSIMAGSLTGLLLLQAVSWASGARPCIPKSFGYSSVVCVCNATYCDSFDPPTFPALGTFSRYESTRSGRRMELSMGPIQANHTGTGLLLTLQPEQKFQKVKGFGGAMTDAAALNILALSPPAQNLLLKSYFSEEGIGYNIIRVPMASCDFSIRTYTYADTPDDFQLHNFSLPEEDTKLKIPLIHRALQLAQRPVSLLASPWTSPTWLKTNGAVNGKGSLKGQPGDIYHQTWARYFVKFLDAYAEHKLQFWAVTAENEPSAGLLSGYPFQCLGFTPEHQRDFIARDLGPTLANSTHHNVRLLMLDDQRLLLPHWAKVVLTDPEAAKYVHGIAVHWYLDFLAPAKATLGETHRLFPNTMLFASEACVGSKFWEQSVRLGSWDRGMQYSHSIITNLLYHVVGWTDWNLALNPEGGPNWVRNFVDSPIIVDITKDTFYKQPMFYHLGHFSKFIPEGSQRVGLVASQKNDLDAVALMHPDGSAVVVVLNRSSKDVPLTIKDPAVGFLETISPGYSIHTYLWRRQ

Take `O[C@]1(c2ccccc2)c2ccccc2NC2=NCCN21`: the figures for the Potency in [1], in test [6] and in test [7] were more than 11.4 µM, more than 46 µM and more than 9.22 µM, respectively. The results for the activity change, negative = inhibition in [2] and in test [4] were 12.3% and -13.7%, respectively. Besides, the Potency result in [3], in [8] and in test [9] was “inactive” in each case. In addition, the activity, negative = inhibition in test [5] was 4.27%.
Consider `Cc1cccc2c1Oc1ccccc1[C@@H]2NC(=O)c1ccc([N+](=O)[O-])cc1`, for which the Potency in [1] was more than 11.4 µM; in test [3] it was 1 µM (active); in test [6], more than 46 µM; in test [7], more than 9.22 µM. Moreover, the activity change, negative = inhibition in test [2] is 0.106%; in test [4], -2.92%. Further, the activity, negative = inhibition in test [5] was -4.56%. The Potency result in [8] and in test [9] was “inactive” throughout.
For the molecule `C[C@@H](N1CCOCC1)[C@@](O)(c1ccccc1)c1ccccn1`, the Potency in [1] was more than 11.4 µM; in test [6], more than 46 µM; in test [7] it was more than 9.22 µM. Also, the figures for the activity change, negative = inhibition in test [2], in test [3] and in [4] were 2.55%, -2.5% [at 2.29 µM] and 12.6%, respectively. In test [5], the activity, negative = inhibition was 4.17%. In addition, the Potency result in test [8] and in test [9] was “inactive” each time.
As for `Nc1nc(-c2cccnc2)cc(-c2cc(-c3cccnc3)nc(N)n2)n1`, the Potency in [1] was more than 11.4 µM; in test [6] it was more than 46 µM; in test [7] it was more than 9.22 µM. The values for the activity change, negative = inhibition in test [2], in test [3] and in [4] were 16.4%, -15.9% [at 2.29 µM] and 12.8%, respectively. Also, the activity, negative = inhibition in test [5] was 1.62%. The Potency result in test [8] and in [9] was “inactive” in each case.
Consider `NCCc1nc(-c2nc(C(=O)O)cs2)cs1`, for which the values for the Potency in test [1], in [6] and in [7] were more than 11.4 µM, more than 46 µM and more than 9.22 µM, respectively. For the same molecule, the activity change, negative = inhibition was -1.29% in test [2] and -25.9% in test [4]. Besides, the Potency result in [3], in test [8] and in test [9] was “inactive” in each case. In [5], the activity, negative = inhibition is -10%.
On to `N=C(N)SCCc1ccncc1`, for which the figures for the Potency in [1], in test [6] and in test [7] were more than 11.4 µM, more than 46 µM and more than 9.22 µM, respectively. The activity change, negative = inhibition in test [2] was 3.09%; in test [3] it was -17.8% [at 2.29 µM]; in test [4] it was -0.295%. In addition, the activity, negative = inhibition in [5] is 3.81%. The Potency result in test [8] and in [9] was “inactive” each time.
Regarding `CSc1nc(C)cc(Nc2ccc(O)c(CN3CCOCC3)c2)n1`, the Potency in test [1] is more than 11.4 µM; in test [3] it was 3.98 µM (active); in test [6] it was more than 46 µM; in test [7], more than 9.22 µM. In addition, the figures for the activity change, negative = inhibition in test [2] and in test [4] were -11.8% and 12.3%, respectively. Besides, the activity, negative = inhibition in [5] was -6.58%. The Potency entry in test [8] and in test [9] was “inactive” throughout.
`Clc1ccc(C=Nc2ccc3c(c2)Cc2ccccc2-3)c(Cl)c1`: the Potency in test [1] was more than 11.4 µM; in test [3] it was 0.794 µM (active); in test [6], more than 46 µM; in [7] it was more than 9.22 µM. For the same molecule, the activity change, negative = inhibition in test [2] was 3.71%; in [4], 23.1%. In addition, in test [5], the activity, negative = inhibition was 12.8%. Besides, the Potency result in test [8] and in [9] was “inactive” throughout.
On to `COc1ccc([C@H](O)c2ccccn2)cc1`, for which the Potency is more than 11.4 µM in test [1], more than 46 µM in test [6] and more than 9.22 µM in [7]. In addition, the activity change, negative = inhibition was -0.268% in test [2] and 2.24% in test [4]. In addition, the Potency result in [3], in [8] and in test [9] was “inactive” throughout. In addition, the activity, negative = inhibition in test [5] is 9.75%.
In the case of `C/C(=N\NC(N)=S)c1ccc[nH]1`, the Potency is more than 11.4 µM in test [1], 3.16 µM (active) in test [3], more than 46 µM in test [6] and more than 9.22 µM in [7]. Also, the values for the activity change, negative = inhibition in [2] and in test [4] were 0.43% and 12%, respectively. Further, the activity, negative = inhibition in test [5] is -24.4%. Besides, the Potency result in test [8] and in test [9] was “inactive” in each case.
For the molecule `CS(=O)(=O)N(CC(=O)O)Cc1ccccc1`, the figures for the Potency in test [1], in [6] and in test [7] were more than 11.4 µM, more than 46 µM and more than 9.22 µM, respectively. For the same molecule, the activity change, negative = inhibition was 13.2% in [2] and 14.9% in test [4]. The Potency result in [3], in test [8] and in test [9] was “inactive” throughout. In addition, in [5], the activity, negative = inhibition was 10.2%.
As for `O=C(O)[C@H](Cc1ccc(O)c([N+](=O)[O-])c1)N1C(=O)c2ccccc2C1=O`, the Potency in [1] was more than 11.4 µM; in test [6], more than 46 µM; in test [7] it was more than 9.22 µM. For the same molecule, the activity change, negative = inhibition was 0.441% in test [2], -17.9% [at 2.29 µM] in test [3] and 11.4% in test [4]. In addition, the activity, negative = inhibition in test [5] is 2.16%. Besides, the Potency entry in [8] and in test [9] was “inactive” throughout.
On to `O=c1[nH]cc(CS(=O)(=O)Cc2c[nH]c(=O)[nH]c2=O)c(=O)[nH]1`, for which the Potency in test [1] was more than 11.4 µM; in test [6], more than 46 µM; in test [7], more than 9.22 µM. The activity change, negative = inhibition in [2] is -0.933%; in [4], 1.47%. For the same molecule, the Potency result in [3], in test [8] and in test [9] was “inactive” each time. The activity, negative = inhibition in [5] was 0.704%.
`O=P(O)(O)O[C@@H]1O[C@H](CO)[C@@H](O)[C@H](O)[C@@H]1O`: the Potency was more than 11.4 µM in test [1], more than 46 µM in test [6] and more than 9.22 µM in test [7]. Also, the activity change, negative = inhibition in test [2] is 4.24%; in test [4] it was 2.61%. In addition, the Potency result in test [3], in test [8] and in test [9] was “inactive” throughout. Moreover, the activity, negative = inhibition in test [5] is 6.12%.
As to `O=C(O)CNc1ccc(C(=O)O)cc1`, the Potency in [1] is more than 11.4 µM; in test [6], more than 46 µM; in test [7], more than 9.22 µM. Also, the activity change, negative = inhibition in [2] is -2.61%; in test [4] it was 12.8%. The Potency entry in test [3], in test [8] and in [9] was “inactive” in each case. For the same molecule, in test [5], the activity, negative = inhibition was 6.8%.
